Assay outcomes deposited in PubChem BioAssay by several laboratories.
Calb biofilm kill – clotrimazole potentiators killing Candida biofilms, primary screen, with clotrimazole, Alamar Blue. inhibition, % at 6 µM. 85,000 tested, 0.14% active. C. albicans biofilm + clotrimazole. AID 834, 2007;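 active = inhibition above 20%; inactive = inhibition below 20%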;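 note: preformed 24 hr biofilms exposed to compound for 48 hr; 0% = biofilm without compound and 100% = blank killed by clotrimazole plus chlorhexidine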
TNAP act DEA – human TNAP enzyme activators, primary screen, biochemical, luminescent, intermediate phosphate acceptor level | 64,000 tested, under 10 active | Alkaline phosphatase, tissue-nonspecific isozyme (Homo sapiens), P05186 | activation factor at 20 µM | purified TNAP, CDP-star luminescence, 100 mM DEA, 30 min; hits give high values; scale: 0 levamisole-inhibited, 1 vehicle-only enzyme;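 active = activation factor of at least 2 at 20 µM, relative to controls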
FXIa mix inh – FXIa protease inhibitors in compound pools, primary screen, biochemical, 10-compound mixtures | Coagulation factor XI (Homo sapiens), P03951 | purified FXIa, fluorogenic substrate, pooled mixtures | inhibition, % at 5 µM | 62,000 tested, 0.19% active | AID 680, 2007;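 note: each value is inhibition by a whole ten-compound pool holding the compound; 0% = enzyme with no mixture and 100% = wells lacking enzyme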
FXIIa mix inh – human factor XIIa inhibitors, primary screen, biochemical, pooled compound mixtures, fluorogenic substrate. Coagulation factor XII (Homo sapiens), P00748. purified FXIIa. inhibition, % at 5 µM. 62,000 tested, 0.2% active;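 note: 0% = enzyme without compound and 100% = no enzyme blank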
HePTP inhibitor – inhibitors of human HePTP phosphatase, primary screen, biochemical, absorbance, leukemia target; inhibition, % at 20 µM; Tyrosine-protein phosphatase non-receptor type 7 (Homo sapiens), P35236; 110,000 tested, 0.64% active; recombinant HePTP phosphatase activity, OD absorbance; in the data active = inhibition above about 50%;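 note: plate controls were vehicle for no effect and reference inhibitor for full effect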
Target sequence (P35236 whole entry, looked up): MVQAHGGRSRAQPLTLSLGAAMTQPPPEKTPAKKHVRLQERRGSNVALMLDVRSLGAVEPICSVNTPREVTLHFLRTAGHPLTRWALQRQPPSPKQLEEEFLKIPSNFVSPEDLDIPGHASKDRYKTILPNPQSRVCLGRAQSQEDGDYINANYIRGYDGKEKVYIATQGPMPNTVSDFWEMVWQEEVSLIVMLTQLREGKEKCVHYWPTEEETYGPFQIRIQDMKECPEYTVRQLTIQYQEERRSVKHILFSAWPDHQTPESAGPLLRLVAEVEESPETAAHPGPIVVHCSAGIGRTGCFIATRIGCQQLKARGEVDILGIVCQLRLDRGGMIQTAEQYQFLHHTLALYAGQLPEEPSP
D1 mod – D1 CRE-luciferase signal change, two-sided – cell-based, HEK293 D1, dopamine EC30, D1 allosteric modulator project, primary screen | D(1A) dopamine receptor (Homo sapiens), P21728 | dopamine EC30 potentiation; actives deviate in either direction | B-score at 10 µM | 58,000 tested, 5.9% active | AID 641, 2007;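 active = luminescence count or its row- and column-corrected plate score outside the 99.7% band of the plate's sample wells, on either side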
D1 mod confirm – D1 receptor positive allosteric modulators, retest, confirmation, cell-based, HEK293 D1, CRE-luciferase, duplicate; shares compounds with D1 mod; dopamine EC30 potentiation; hits give high values; luminescence at 10 µM; 2,200 tested, 88% active; AID 642, 2007;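 active = luminescence in either of two replicates above the same-plate mean plus 3 SD of the low-dose dopamine control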
D1 ag no DA – D1 receptor agonism without dopamine, confirmation, mechanism study for D1 allosteric modulator project, cell-based, HEK293 D1, CRE-luciferase, secondary assay 1 | shares compounds with D1 mod | luminescence, no dopamine; hits give high values | luminescence at 10 µM | 1,900 tested, 0.8% active; in the data active = luminescence above about 3900
Isoprot counter – alters isoproterenol CRE-luciferase response in HEK293 cells; shares compounds with D1 mod; HEK293 D1 CRE-luciferase, isoproterenol EC30 counter-screen; hits give high values; luminescence at 10 µM; 2,200 tested, 63% active;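 active = luminescence in either replicate above plate mean of wells with a partly effective reference agonist dose plus 3 SD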;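 note: isoproterenol raises cAMP through native beta-adrenoceptor Gs so signal bypasses D1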
Numbers without * were called inactive; · = no result shown. This excerpt belongs to a sample that is enriched for hits. Cut-off read from the data, not from the text of the source, unless noted: active = inhibition above about 20% (passing the limit was not always enough); inactive = the rest.

SMILES	Calb biofilm kill	TNAP act DEA	FXIa mix inh	FXIIa mix inh	HePTP inhibitor	D1 mod	D1 mod confirm	D1 ag no DA	Isoprot counter
CCCn1c(=O)c2ccccc2n2c(SCc3nc4ccccc4s3)nnc12	8	0.9	7	-6	-1	6.7*	7964*	1868	2620
CCN(CC)S(=O)(=O)c1ccc2[nH]cc(C(=O)NCCN3CCCCCC3)c(=O)c2c1	3	0.9	-12	8	7	0.014	·	·	·
CCOC(=O)c1c(NC(=O)CSc2nnnn2CC)sc(C)c1C	2	1	1	-18	-6	3.9*	13084*	1736	3424*
CCOc1ccccc1/C=C1/SC(NC(C)=O)=NC1=O	·	·	·	·	-14	·	·	·	·
CCCC(=O)c1c(NC(C)C)cc(C)oc1=O	3	0.9	7	4	4	5.7*	12004*	1700	4408*
CCCOc1ccc(C(=O)Nc2ccc(N3CCN(C(C)=O)CC3)cc2)cc1	·	0.8	3	8	-2	3*	6192	1528	2336
Cc1ccc(/C(N)=N/OC(=O)c2ccccc2Br)cc1	·	·	·	·	1	·	·	·	·
COc1ccccc1OCCSc1nc(N)cc(N)n1	4	·	·	·	·	·	·	·	·
N#CC1=C(N)Oc2n[nH]c(-c3ccccc3)c2C1c1cccnc1 (stereo unspecified)	0	0.8	7	-17	9	1.8	·	·	·
COc1ccc(-c2ccc(=O)n(CC(=O)Nc3cccc(O)c3)n2)cc1OC	5	0.9	6	-4	-13	29*	4824	1660	2608
CCCOC(=O)c1ccccc1OC(=O)c1ccc([N+](=O)[O-])cc1	·	·	·	·	-5	·	·	·	·
COCCNC(=O)c1cc(-c2ccc(OC)c(OC)c2)on1	·	1	0	12	-3	15*	15388*	1528	3480*
CCOC(=O)c1c(NC(=O)Cc2cccs2)sc(C(=O)N2CCCCC2)c1C	11	0.8	3	5	8	12*	17816*	1812	6864*
CCOc1cccc(C(=O)NCc2ccncc2)c1	·	·	·	·	-6	·	·	·	·
CCOC(=O)N1CCC(N2Cc3cccc(C(=O)NCc4ccccc4OC)c3C2=O)CC1	8	0.9	7	5	2	4.9*	7800	1720	2764
COc1c(S(=O)(=O)N2CCCC2)ccc(Cl)c1Cl	8	1	11	10	7	5.4*	10616*	1728	3288*
c1ccc(-c2nnc3sc(CN4CCc5ccccc54)cn23)cc1	·	·	·	·	·	2.6*	15088*	1624	2828
OCCNc1nc(N2CCCC2)nc(N2CCCC2)n1	-4	·	·	·	·	·	·	·	·
Cc1ccc(Cn2c(SCC(C)C)nc3c2c(=O)[nH]c(=O)n3C)cc1	·	0.9	2	1	-4	7*	15640*	1512	3544*
Cc1ccc(-n2[nH]c(C)c(/C=N/NC(=O)c3ccccc3[N+](=O)[O-])c2=O)cc1C	·	·	·	·	3	·	·	·	·
COC(=O)c1c(N)c(C#N)c(C)n1-c1ccccc1	6	0.9	5	8	1	3*	8468*	1628	3376*
COc1ccc(S(=O)(=O)N2CCCC(C(=O)NC3CCCCC3)C2)cc1 (stereo unspecified)	2	0.9	5	-2	2	0.017	·	·	·
CC(NC(=O)C1CCC(=O)N1Cc1ccc(F)cc1)c1ccc2c(c1)OCCO2 (stereo unspecified)	7	0.9	7	-2	6	2.1*	5700	1736	5552
COc1ccc(Cl)cc1Nc1nc(N)nc(C(F)(F)F)n1	10	·	·	·	·	·	·	·	·
CC(C)C1Cc2c(C#N)c(N)n(C)c(=S)c2CO1 (stereo unspecified)	-3	0.8	·	·	5	9.8*	11952*	1676	3308*
SMILES	Calb biofilm kill	TNAP act DEA	FXIa mix inh	FXIIa mix inh	HePTP inhibitor	D1 mod	D1 mod confirm	D1 ag no DA	Isoprot counter
COc1ccc(CN2CCN(S(=O)(=O)c3ccc(F)cc3)CC2)cc1OC	8	0.9	3	6	0	22*	24864*	1876	4916*
COc1ccc(C(=O)N2CCN(Cc3ccccc3Cl)CC2)cc1	·	·	·	·	-13	·	·	·	·
COc1ccc(C(=O)COC(=O)CCN=C2NS(=O)(=O)c3ccccc32)cc1OC	-1	1	2	8	-5	4.6*	13264*	1572	3656*
c1ccc(N2CCN(c3nc4ccccc4n4cnnc34)CC2)cc1	9	·	·	·	·	·	·	·	·
CCOc1ccc(C(C)=O)cc1COC(=O)C1=COCCO1	6	0.9	25	-1	4	4.7*	12532*	1772	3484*
CCOc1ccc(C(=O)N2CCc3cc(OC)c(OC)cc3C2)cc1OCC	·	0.8	4	3	8	4.6*	15188*	1788	4380*
Cc1cccc(N2C(=O)C3C4c5ccccc5C(C)(c5ccccc54)C3C2=O)c1C (stereo unspecified)	·	·	·	·	-5	·	·	·	·
CC(C)Cc1nc(NCCN2CCOCC2)c(C#N)c2c1COC(C)(C)C2	1	0.9	·	·	-1	·	·	·	·
CN(Cc1ccccc1)c1nc2c(c(=O)[nH]c(=O)n2C)n1CCCSc1ncccn1	0	0.9	7	-18	9	·	·	·	·
CCOC(=O)c1c(NC(C)=O)sc2c1CCC(C)C2 (stereo unspecified)	·	·	·	·	-8	·	·	·	·
c1ccc2c(c1)OCC(c1csc3ncnc(N4CCOCC4)c13)O2 (stereo unspecified)	8	1	4	2	·	3.8*	5072	1584	3228*
COc1ccc(Nc2oc(-c3cccs3)nc2C#N)cc1	2	0.9	·	·	-4	8.1*	16196*	1612	4256*
c1ccc(Cc2nn3c(C4COc5ccccc5O4)nnc3s2)cc1 (stereo unspecified)	7	0.9	3	12	9	6*	14652*	1492	3728*
CCOC(=O)C1=CN(C)C=C(C(=O)OCC)C1c1ccsc1	·	1.1	-9	-9	0	5.8*	4896	1708	3424
Cn1c(=O)[nH]c(=O)c2c1nc1n2CC(COc2ccccc2)O1 (stereo unspecified)	·	·	·	·	11	·	·	·	·
COc1cc(NC(=O)c2ccco2)c(OC)cc1NC(=O)c1cc(OC)c(OC)c(OC)c1	7	0.9	0	3	2	-2.3	·	·	·
